Here are results for 15 molecules from article PMC5540273 (PLoS ONE, 2017).

The subject of one assay is PRKCD. The note with it: concentration: 1 μM, replicates: in singlicate, n = 1.
The subject of the next assay is PRKCE. The conditions noted are these: concentration: 1 μM, replicates: in singlicate, n = 1.
The next assay has as its system PRKCH. The note with it: concentration: 1 μM, replicates: in singlicate, n = 1.
The subject of the next assay is PRKCI. The note with it: concentration: 1 μM, replicates: in singlicate, n = 1.
The test system of the next assay is PRKCQ. The conditions noted are these: concentration: 1 μM, replicates: in singlicate; n = 1.
Another assay has as its system PRKD1. The conditions noted are these: concentration: 1 μM, replicates: in singlicate, n = 1.
In the next assay the test system is PRKD2. The conditions noted are these: concentration: 1 μM, replicates: in singlicate, n = 1.
A further assay has as its system PRKD3. The note with it: concentration: 1 μM, replicates: in singlicate, n = 1.
The test system of a further assay is PRKG1. The conditions noted are these: concentration: 1 μM, replicates: in singlicate, n = 1.
For a further assay, the system named is PRKG2. The note with it: concentration: 1 μM, replicates: in singlicate, n = 1.

Molecules are shown by their SMILES. Several values for one entry are separate records, joined by “and”; a condition that tells them apart may be missing. Identical values can stand only once. Like-named read-outs stand apart in the source and are kept apart here.
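Note: KINOMEscan kinase panel screen.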

As for `CN1c2ccc(-c3ccc(C(=O)NCCO)cc3)cc2-c2[nH]ncc2S1(=O)=O`, the “%Inh” value in the assay on PRKCD was determined as 26%; in the assay on PRKCE it was 12%; with PRKCH it was 8%; in the assay with PRKCI it was 0%; in the assay with PRKCQ it was 1%; in the assay with PRKD1 it was 0%. The “%Inh” value in the assay on PRKD2 is 34%; in the assay with PRKD3, 0%; in the assay with PRKG1, 61%; in the assay with PRKG2, 9%.
Turning to `FC(F)(F)c1ccc(-c2cc(-c3c[nH]nc3-c3ccccn3)ccn2)cc1` [GW599550], the “%Inh” value amounted to 0% with PRKCD; 6% in the assay with PRKCE; 21% with PRKCH; 23% in the assay with PRKCI; 16% in the assay on PRKCQ; 23% in the assay on PRKD1. For the same molecule, the “%Inh” value was 16% in the assay on PRKD2, 17% in the assay with PRKD3, 4% in the assay on PRKG1 and 2% in the assay on PRKG2.
As for `Fc1cccc(COc2ccc(Nc3ncnc4sc(-c5ccc[nH]5)cc34)cc2Cl)c1` [GW707818], the “%Inh” value in the assay on PRKCD is 0%; with PRKCE it was 14%; in the assay on PRKCH, 100%; in the assay with PRKCI it was 9%; with PRKCQ, 0%; in the assay with PRKD1, 26%. Moreover, the “%Inh” value with PRKD2 came out at 54%; in the assay on PRKD3 it was 0%; with PRKG1, 0%; in the assay on PRKG2, 10%.
With `CCc1nc(-c2cccc(C)c2)c(-c2ccnc(NC(=O)c3ccccc3)c2)s1`, the “%Inh” value with PRKCD is reported as 20%; in the assay with PRKCE, 2%; in the assay on PRKCH it was 4%; in the assay with PRKCI, 2%; in the assay with PRKCQ it was 0%; in the assay with PRKD1, 0%. The “%Inh” value in the assay with PRKD2, in the assay with PRKD3, with PRKG1 and in the assay with PRKG2 was 0% throughout.
On to `COC(=O)c1cccc(NC(=O)NCCNc2ccnc(Nc3ccc(F)cc3)n2)c1` [GSK1379883], for which the “%Inh” value in the assay with PRKCD is 0%; in the assay on PRKCE it was 6%; with PRKCH, 34%; in the assay with PRKCI, 24%; with PRKCQ, 0%; in the assay with PRKD1, 21%. In addition, the “%Inh” value with PRKD2 was 35%; in the assay on PRKD3, 0%; in the assay with PRKG1, 7%; in the assay on PRKG2 it was 0%.
Consider `COc1ccc(-c2nc3n(c2-c2ccncc2)CCC3)cc1` [SKF-104493], for which the “%Inh” value with PRKCD (1 µM) is 0% and 8%; with PRKCE (1 µM), 45% and 8%; in the assay on PRKCH (1 µM), 6% and 7%; in the assay with PRKCI (1 µM), 0% and 50%; in the assay with PRKCQ it was 0%; with PRKD1 (1 µM), 0% and 3%. The “%Inh” value was 2% and 16% in the assay with PRKD2 (1 µM); 0% and 27% in the assay on PRKD3 (1 µM); 32% and 7% with PRKG1 (1 µM); 1% and 18% in the assay on PRKG2 (1 µM).
For the molecule `CC(C)N1CCC(n2cnc(-c3ccc(F)cc3)c2-c2ccnc(N)n2)CC1` [SB-223132], the “%Inh” value in the assay on PRKCD is listed as 9%; with PRKCE it was 0%; in the assay on PRKCH, 0%; in the assay with PRKCI, 29%; in the assay on PRKCQ it was 0%; in the assay on PRKD1 it was 18%. The “%Inh” value in the assay with PRKD2 is reported as 0%; with PRKD3 it was 0%; in the assay with PRKG1 it was 2%; with PRKG2, 2%.
Turning to `CC(=O)Nc1n[nH]c2ncc(-c3ccccc3)cc12` [SB-548492], the “%Inh” value in the assay on PRKCD is 7%; in the assay on PRKCE, 17%; in the assay with PRKCH it was 10%; in the assay on PRKCI, 0%; with PRKCQ, 0%; in the assay on PRKD1 it was 0%. For the same molecule, the “%Inh” value in the assay with PRKD2 is 0%; with PRKD3, 0%; with PRKG1 it was 30%; in the assay on PRKG2, 20%.
With `CC(C)(C)OC(=O)NC1CCCN(c2cc(-c3ccc4c(N)n[nH]c4c3)nc(N)n2)C1` (stereo not drawn) [GSK2286096], the “%Inh” value with PRKCD is 0%; with PRKCE it was 12%; in the assay with PRKCH, 0%; with PRKCI, 0%; in the assay on PRKCQ, 0%; in the assay on PRKD1, 0%. The “%Inh” value in the assay on PRKD2 came out at 15%; with PRKD3 it was 0%; with PRKG1, 0%; in the assay with PRKG2, 70%.
Take `Cl.O=S(=O)(c1cccc(F)c1)c1ccc(Nc2ncnc3cc(Br)sc23)cc1Cl` [GSK306886]: the “%Inh” value in the assay on PRKCD stood at 0%; in the assay with PRKCE, 45%; in the assay on PRKCH it was 0%; in the assay with PRKCI, 0%; in the assay on PRKCQ, 0%; with PRKD1 it was 7%. Moreover, the “%Inh” value in the assay with PRKD2 stood at 13%; in the assay with PRKD3, 4%; with PRKG1 it was 0%; in the assay with PRKG2 it was 23%.
Take `C[C@H]1CC[C@@H](C(=O)Nc2ccccc2)CN1c1cc(-c2ccc3c(N)n[nH]c3c2)nc(N)n1` [GSK2283293]: the “%Inh” value worked out at 0% in the assay with PRKCD; 0% in the assay on PRKCE; 24% in the assay with PRKCH; 24% in the assay with PRKCI; 4% with PRKCQ; 0% with PRKD1. The “%Inh” value in the assay with PRKD2 stood at 4%; with PRKD3, 0%; in the assay with PRKG1, 0%; in the assay with PRKG2, 4%.
For the molecule `CSc1nn2c(=O)cc(N3CCOCC3)nc2n1Cc1cccc(Cl)c1Cl` [GSK2347225], the “%Inh” value was found to be 5% with PRKCD; 6% in the assay with PRKCE; 23% in the assay with PRKCH; 27% in the assay with PRKCI; 0% in the assay on PRKCQ; 0% with PRKD1. The “%Inh” value worked out at 8% with PRKD2, 0% in the assay with PRKD3, 25% in the assay with PRKG1 and 0% in the assay on PRKG2.
As to `COc1cc2c(Nc3cccc(NC(=O)c4ccccc4)c3)ncnc2cc1OCCCN1CCOCC1` [GSK223810], the “%Inh” value in the assay on PRKCD came out at 18%; in the assay on PRKCE it was 13%; with PRKCH it was 10%; in the assay on PRKCI, 8%; in the assay on PRKCQ it was 22%; in the assay on PRKD1 it was 2%. The “%Inh” value with PRKD2 is on record as 4%; in the assay on PRKD3, 5%; in the assay with PRKG1 it was 8%; with PRKG2, 0%.
In the case of `Cl.Fc1ccccc1COc1ccc(Nc2ncnc3ccc(-c4nnc(C(F)(F)F)o4)cc23)cc1Cl` [GW424170], the “%Inh” value with PRKCD came to 0%; in the assay on PRKCE, 0%; with PRKCH, 2%; in the assay with PRKCI, 15%; in the assay with PRKCQ, 0%; with PRKD1 it was 0%. For the same molecule, the “%Inh” value in the assay on PRKD2 is recorded as 0%; with PRKD3, 0%; with PRKG1 it was 0%; with PRKG2, 4%.
For the molecule `O=C(Nc1ccccc1)Nc1ccc(Oc2ccc3nccn3n2)cc1`, the “%Inh” value in the assay on PRKCD came out at 10%; in the assay with PRKCE, 0%; in the assay with PRKCH, 0%; with PRKCI, 19%; in the assay with PRKCQ, 0%; with PRKD1, 24%. The “%Inh” value in the assay with PRKD2 turned out to be 6%; in the assay with PRKD3, 0%; with PRKG1 it was 13%; in the assay on PRKG2, 0%.
